Hit rate of the full screen: of about 400,000 compounds, about 2,100 (0.53%) were called active. Inconclusive results (about 14%) are left out. The rule behind the calls is not given here. Only a selection was taken, and actives are over-represented in it overall.
target: Ataxin-2 (Homo sapiens) (UniProt Q99700); experiment: qHTS for Inhibitors of ATXN expression.; format: functional
Sequence (Q99700 whole entry): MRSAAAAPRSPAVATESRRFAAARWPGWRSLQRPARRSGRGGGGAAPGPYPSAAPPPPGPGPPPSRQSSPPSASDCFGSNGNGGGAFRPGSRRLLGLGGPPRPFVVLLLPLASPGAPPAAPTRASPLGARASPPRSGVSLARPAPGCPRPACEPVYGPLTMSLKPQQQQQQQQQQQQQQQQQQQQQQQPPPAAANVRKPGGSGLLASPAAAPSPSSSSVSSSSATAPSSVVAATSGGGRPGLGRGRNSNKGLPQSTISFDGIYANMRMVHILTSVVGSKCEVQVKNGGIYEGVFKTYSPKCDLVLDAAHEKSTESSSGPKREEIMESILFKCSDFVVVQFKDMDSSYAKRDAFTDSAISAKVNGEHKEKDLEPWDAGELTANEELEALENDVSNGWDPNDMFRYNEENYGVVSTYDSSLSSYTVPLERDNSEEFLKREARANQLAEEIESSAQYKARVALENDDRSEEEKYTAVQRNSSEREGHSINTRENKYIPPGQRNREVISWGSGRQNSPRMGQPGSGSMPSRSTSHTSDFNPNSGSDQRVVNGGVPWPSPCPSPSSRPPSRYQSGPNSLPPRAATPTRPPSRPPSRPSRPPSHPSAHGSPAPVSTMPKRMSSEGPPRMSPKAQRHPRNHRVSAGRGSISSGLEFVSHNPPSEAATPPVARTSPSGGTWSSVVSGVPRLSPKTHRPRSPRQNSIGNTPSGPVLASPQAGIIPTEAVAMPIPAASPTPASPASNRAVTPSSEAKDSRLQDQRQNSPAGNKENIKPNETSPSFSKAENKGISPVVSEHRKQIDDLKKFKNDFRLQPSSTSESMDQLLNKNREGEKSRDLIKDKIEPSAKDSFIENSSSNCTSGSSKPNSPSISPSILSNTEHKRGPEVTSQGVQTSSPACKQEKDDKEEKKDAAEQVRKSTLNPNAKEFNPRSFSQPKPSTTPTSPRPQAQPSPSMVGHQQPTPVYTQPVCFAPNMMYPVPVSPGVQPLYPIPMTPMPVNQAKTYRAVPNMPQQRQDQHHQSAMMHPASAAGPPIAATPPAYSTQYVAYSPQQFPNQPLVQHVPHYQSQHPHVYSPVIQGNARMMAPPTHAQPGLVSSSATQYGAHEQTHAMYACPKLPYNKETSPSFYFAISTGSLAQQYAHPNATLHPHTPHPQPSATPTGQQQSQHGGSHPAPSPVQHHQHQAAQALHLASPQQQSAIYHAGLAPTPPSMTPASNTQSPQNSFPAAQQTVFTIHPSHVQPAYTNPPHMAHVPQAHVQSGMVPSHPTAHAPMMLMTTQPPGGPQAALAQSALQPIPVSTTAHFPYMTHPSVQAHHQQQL

| Structure (SMILES) | Potency |
| --- | --- |
| C=CC[C@@H](CC(=O)NCCO)C(=O)N[C@H](COC(=O)[C@@H](CC=C)Cc1ccc(F)cc1)Cc1c[nH]c2ccccc12 | 35.5 µM (active) |
| Cc1ccc2sc(N(CCCN(C)C)C(=O)c3ccc(Br)s3)nc2c1C | 35.5 µM (active) |
| COc1cc(C(=O)Nc2nc(-c3ccc(Cl)cc3)c(C)s2)ccc1OCC(=O)Nc1ccc(F)cc1 | 35.5 µM (active) |
| COc1ccc(NC(=O)CSc2nc(C)cs2)c(OC)c1 | inactive |
| C[C@@H]1C(c2cccc(Cl)c2)=NN(c2ccc(Br)cc2)[C@H]1C(=O)N1CCOC1=O | inactive |
| CC(=O)Nc1ccc(-c2ccnc(-c3ccc(NC(C)=O)cc3)n2)cc1 | inactive |
| COc1cccc(-c2sc3ccccc3c2-c2ccc(OCCN3CCCCC3)cc2)c1 | 28.2 µM (active) |
| CCCCNC(=O)c1cc2nc(-c3ccc(OC)cc3)cc(C(F)(F)F)n2n1 | inactive |
| O=C(/C=C/c1ccc([N+](=O)[O-])o1)NNC(=O)c1ccc(F)cc1 | 7.08 µM (active) |
| O=C(N/C(=C/c1ccccc1Cl)C(=O)N1CCCC1)c1ccccc1 | inactive |
| COc1ccc(CNC(=O)CNS(=O)(=O)c2cccs2)cc1 | inactive |
| Cc1cc(/C=c2\sc3nc4ccccc4n3c2=O)c(C)n1-c1ccc(C(=O)O)cc1 | inactive |
| COc1cccc2c1C(=O)C=C(C)C2=O | inactive |
| O=C(NP(=O)(N1CCOCC1)N1CCOCC1)C1=C(N2CCOCC2)/C(=C\c2ccccc2)CC1 | inactive |
| COc1ccc(-c2nc3ncccn3c2Nc2ccccc2)cc1 | inactive |
| C/C(=C\c1ccccc1)C(=O)c1c(C)cc(C)nc1O | inactive |
| CC(=O)OCCn1c2nc(=O)[nH]c(=O)c-2nc2cc(C)c(C)cc21 | inactive |
| COc1ccc2[nH]cc(/C=C/C(=O)c3ccccc3)c2c1 | inactive |
| C[C@@H]1CN([C@H](C)CO)C(=O)c2cccc(NC(=O)Nc3ccc(C(F)(F)F)cc3)c2O[C@H]1CN(C)S(=O)(=O)c1cccs1 | 28.2 µM (active) |
| COc1cc(NC(=O)CN2CCN(S(=O)(=O)/C=C/c3ccccc3)CC2)cc(OC)c1OC | inactive |
| CN1CCN(C(=O)CCN2C(=O)/C(=C\c3ccc(F)cc3)SC2=S)CC1 | 39.8 µM (active) |
| O=C(NC(=O)c1c(F)cccc1F)O/N=C1\CCCc2occc21 | inactive |
| CCC1C/C(=C\c2cccnc2)C(=O)/C(=C/c2cccnc2)C1 (centres undefined) | 14.1 µM (active) |
| Cc1ccc(CNC(=O)C2CCN(c3nnc(N4CCCC4=O)s3)CC2)cc1 | inactive |
| Cc1nc(N2CCN(c3ccccc3F)CC2)nc(O)c1C | inactive |
| CC(C)C(=O)NC(Nc1cc(C(F)(F)F)ccc1Cl)C(Cl)(Cl)Cl (centres undefined) | inactive |
| CC(NC(=O)c1cc2c(=O)n3ccccc3nc2n(CC2CCCO2)c1=N)c1ccccc1 (centres undefined) | inactive |

| Structure (SMILES) | Potency |
| --- | --- |
| Nc1ccc(Cn2ccc3c4c(N)nc(N)nc4ccc32)cc1 | 29.9 µM (active) |
| O=C(COC(=O)C1CC(=O)N(Cc2ccccc2)C1)Nc1cccc([N+](=O)[O-])c1 (centres undefined) | inactive |
| CCn1nc([N+](=O)[O-])c(C(C#N)c2nc3cc(C(F)(F)F)ccc3s2)c(Cl)c1=O (centres undefined) | 28.2 µM (active) |
| C=CCn1c(SCC(=O)NC2CCCCC2)nc2ccccc2c1=O | inactive |
| CC(C)n1c(=N)c(C(=O)NCc2cccnc2)cc2c(=O)n3ccccc3nc21 | inactive |
| CCOCCCn1c(=N)c(C(=O)NCc2ccccc2)cc2c(=O)n3ccccc3nc21 | inactive |
| Cc1cc(S(=O)(=O)NC2CC(C)(C)NC(C)(C)C2)c(Cl)cc1Cl | inactive |
| CC1Cc2ccccc2N1CC(=O)NC(=O)NC1CCCCC1 (centres undefined) | inactive |
| CNC(=S)N/N=C/c1c2ccccc2c(Cl)c2ccccc12 | inactive |
| COC(=O)C1=CN(C(C)C)C=C(C(=O)OC)C1c1cc(Br)c(OC)c(OC)c1 | inactive |
| COc1ccc(C(=O)/C=C/Sc2nc3ccccc3o2)cc1 | 39.8 µM (active) |
| Cc1cc(N2CCOCC2)nc2ccc(NC(=O)CCC(=O)N3CCCC(C)C3)cc12 (centres undefined) | inactive |
| COc1cccc(Cn2cccc(NC(=O)Nc3ccccc3C)c2=O)c1 | inactive |
| O=[N+]([O-])c1ccc(Nc2ccccc2F)nc1 | inactive |
| CC1CCN(c2nnc(-c3ccccc3)c3ccccc23)CC1 | inactive |
| CCC(C)n1c(=N)c(C(=O)NC2CCCCC2)cc2c(=O)n3cc(C)ccc3nc21 (centres undefined) | inactive |
| FC(F)(F)c1cc(-c2cccs2)nc2cc(-c3cccs3)nn12 | inactive |
| c1cn2c(NC3CCCCC3)c(-c3ccc(SC4CCCCC4)cc3)nc2cn1 | inactive |
| CCOc1cc(/C=C2\CCCc3c2nc2ccccc2c3C(=O)O)ccc1OC | inactive |
| COCCN(CCOC)c1cc(C)c(C#N)c2nc3ccccc3n12 | inactive |
| CC(C)C1OC2(C)OC(=N)C1(C#N)C(C#N)(C#N)C2c1ccccc1 (centres undefined) | inactive |
| CCCCCC(=O)NNC1=NCC(Cc2ccccc2)S1 (centres undefined) | inactive |
| CCc1ccccc1-n1c(C)nc2cc(C(=O)NCCc3ccc(Cl)cc3)ccc21 | 44.7 µM (active) |
| O=C(Nc1cc[n+](-c2nc3ccccc3nc2[N-]S(=O)(=O)c2ccccc2)cc1)c1cccs1 | inactive |
| COC(=O)c1ccc(NC(=O)c2c(NCc3ccc(OC)c(OC)c3)sc3c2CCCC3)cc1 | 17.8 µM (active) |
| Nc1c(C(=O)Nc2ccccc2)sc2nc(N3CCOCC3)c3c(c12)CCCC3 | inactive |
| CCOc1ccc2nc(N3CCC(C(=O)N4CCN(c5ncccn5)CC4)CC3)sc2c1 | inactive |
